Experimental data as given in PubChem BioAssay AID2283312 (EPA ToxCast).
Records with an inconclusive call do not appear. Activity calls are given as the source filed them. The calls were made as follows: active = hit-call score of the fitted dose curve at least 0.9, where 1 is the maximum; inconclusive = response in the unintended direction; inactive = score below 0.9.

target: rat Vasoactive Intestinal Peptide Receptor (VIP), Non-selective Binding, Vipr1 (gene 24875) (UniProt P30083); test: NVS_GPCR_rVIP_NonSelective: NovaScreen (NVS) G Protein-Coupled Receptor Assay for rat Vasoactive Intestinal Peptide Receptor (VIP), Non-selective Binding
Description: NVS_GPCR_rVIP_NonSelective is a biochemical, single-readout assay that uses extracted gene-proteins from Rat forebrain membranes in a tissue-based cell-free assay. Measurements were taken 1 hour after chemical dosing in a 96-well plate.NVS_GPCR_rVIP_NonSelective is one of one assay component(s) measured or calculated from the NVS_GPCR_rVIP_NonSelective assay. It is designed to make measurements of radioligand binding, a form of binding reporter, as detected with scintillation counting signals by Filter-based radiodetection technology.Data from the assay component NVS_GPCR_rVIP_NonSelective was analyzed into 1 assay endpoint. This assay endpoint, NVS_GPCR_rVIP_NonSelective, was analyzed in the positive analysis fitting direction relative to DMSO as the negative control and baseline of activity. Using a type of binding reporter, loss-of-signal activity can be used to understand changes in the binding as they relate to the gene Vipr1. Furthermore, this assay endpoint can be referred to as a primary readout, because the performed assay has only produced 1 assay endpoint. To generalize the intended target to other relatable targets, this assay endpoint is annotated to the gpcr intended target family, where the subfamily is secretin receptor.
Binding assays used specific radioligands (tritiated, iodinated) with non-radioactive competitive displacement ligands in agonist or antagonist protocols (as indicated) and various reference compounds and inhibitors to titrate specific binding to receptors and transporters. Most enzyme assays (CYPs, kinases, phosphatases, proteases, HDACs) used recombinant protein and specific substrates (fluorescence mostly, some colorimetric and radioactive) and inhibitors, followed by a biochemical separation of substrate and product. All assays for the biochemical HTS were initially run in duplicate at a single concentration (10 uM for CYP450 assays and 25 uM for all others). Assay-chemical combinations meeting a pre-defined threshold (e.g., 30% inhibition and other criteria defined below) were then run in singleton concentration-response format with maximum concentration of 20 uM for CYPs and 50 uM for all others. Each assay was run with positive and negative controls, and concurrent controls on every plate. The follow-up (secondary) screen tested active chemical-pairs in concentration series, as well as a few additional assays not tested in the primary screen, some selected negative inactives, and several cases re-run in the concentration series for confirmatory purposes.

Sequence of rat Vasoactive Intestinal Peptide Receptor (VIP), Non-selective Binding, Vipr1 (gene 24875) (P30083 whole entry, looked up): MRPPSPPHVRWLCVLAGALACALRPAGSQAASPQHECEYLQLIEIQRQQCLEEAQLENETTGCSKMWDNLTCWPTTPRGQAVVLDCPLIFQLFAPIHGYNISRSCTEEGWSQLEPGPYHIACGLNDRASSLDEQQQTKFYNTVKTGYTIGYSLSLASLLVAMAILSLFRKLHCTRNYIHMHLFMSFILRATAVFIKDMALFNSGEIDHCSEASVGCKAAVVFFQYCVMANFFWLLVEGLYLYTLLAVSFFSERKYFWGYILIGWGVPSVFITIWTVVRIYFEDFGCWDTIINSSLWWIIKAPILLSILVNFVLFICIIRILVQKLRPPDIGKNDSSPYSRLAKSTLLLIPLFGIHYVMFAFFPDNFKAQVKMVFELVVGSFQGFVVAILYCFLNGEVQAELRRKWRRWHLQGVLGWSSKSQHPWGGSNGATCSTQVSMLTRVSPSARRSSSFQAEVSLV

SMILES | outcome | AC50
CC(C)N1C(=O)N(c2ccccc2)CSC1=NC(C)(C)C | inactive | 
COP(=S)(OC)Oc1nc(Cl)c(Cl)cc1Cl | inactive | 
Oc1ccccc1-c1ccccc1 | inactive | 
CC(=O)[O][Hg][c]1ccccc1 | inactive | 
Cc1ccc(-c2c(Cl)nc(C#N)n2S(=O)(=O)N(C)C)cc1 | inactive | 
CCOP(=O)(OCC)Oc1nc(Cl)c(Cl)cc1Cl | inactive | 
CC[C@H](C)[C@H]1O[C@]2(C=C[C@@H]1C)C[C@@H]1C[C@@H](C/C=C(\C)[C@@H](O[C@H]3C[C@H](OC)[C@@H](O[C@H]4C[C@H](OC)[C@@H](NC)[C@H](C)O4)[C@H](C)O3)[C@@H](C)/C=C/C=C3\CO[C@@H]4[C@H](O)C(C)=C[C@@H](C(=O)O1)[C@]34O)O2 | inactive | 
Nc1c(Cl)c(F)nc(OCC(=O)O)c1Cl | inactive | 
CCC[CH2][Sn]([Cl])([CH2]CCC)[CH2]CCC |  | 7.97 µM (active)
C=C(C)C(=O)[O][Sn]([CH2]CCC)([CH2]CCC)[CH2]CCC |  | 14.9 µM (active)
